Results published in PubChem BioAssay (NCI).
This is part of a sample that, as a whole, favours compounds with a hit. Of some 83,000 tested, about 20% had one in any assay.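 Each cell line was grown in a 96-well plate and treated with one concentration of compound for 48 hours. Values below 10 were considered active.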 Unmarked numbers belong to inactive results. Active and inactive are the calls of the source.

The molecules below were run on SK-MEL-2 melanoma (assay: NCI-60 one-dose screen, 48 h (100 = growth as untreated, 0 = no growth, -100 = all killed)). Settings: 10 µM unless noted.

SMILES | growth
Cc1cc(Cl)nc(N(CCNc2ccnc3cc(Cl)ccc23)Cc2ccccn2)n1 | 69.5%
COc1ccc(C(=O)c2cc(OC)c(OC)c(OC)c2)cc1O | 59.6%
N#C/C(=C\c1ccc([N+](=O)[O-])s1)c1nc2cc(Br)ccc2s1 | -41.1% (active)
Brc1ccc2[nH]cc(-c3cncn3CCc3ccccc3)c2c1 | 55.8%
Cc1c(C)c([N+](=O)[O-])c(C)c([N+](=O)[O-])c1C | 102%
COc1ccc(C(=O)CC#N)cc1 | 134%
O=C(/C=C/c1c(-c2ccc(Cl)cc2)nn(-c2ccccc2)c1C(F)(F)F)c1ccc(Cl)cc1 | 89%
Cc1ccc(NS(=O)(=O)c2ccc(-c3cnc(C4CC4)o3)cc2)cc1C(F)(F)F | 84.8%
CC(C)c1ccc(Nc2ccc3c(OCCCN4CCN(C)CC4)cccc3n2)cc1 | 105%
CCN(c1ccccc1)S(=O)(=O)c1cc([N+](=O)[O-])ccc1Cl | 46.2%
C=C1C(=O)O[C@H]2[C@H]1CC/C(CNS(=O)(=O)c1cccc3ccccc13)=C\CC[C@@]1(C)O[C@@H]21 | 59.4%
COc1cc(C(=O)Nc2cc3c(cc2Oc2cc(C)cc(C)c2)C(=O)N(C)[C@@H](CC(=O)N(C)O)C(=O)N3)c(Br)c(OC)c1OC | -55.3% (active)
Cc1c2cc[nH]c(=O)c2c(C)c2c1[nH]c1cc(OCCN3CCN(C)CC3)ccc12 | -13.1% (active)
Cn1cc(-c2csc(-c3c[nH]c4ccccc34)n2)c2ccnc(Cl)c21 | 94.4%
COc1ccc2nc(-c3ccc(-c4noc(-c5cc(OC)c(OC)c(OC)c5)n4)cc3)[nH]c2c1 | 99.2%
Cn1cc(-c2nc(-c3c[nH]c4c(Cl)nccc34)cs2)c2cc(F)ccc21 | 95.6%
O=C1NN(C(=O)c2ccccc2)C(c2ccc(Cl)c(Cl)c2)=C/C1=C\c1ccc([N+](=O)[O-])cc1 | 100%
COc1ccc(OC)c(CCn2cncc2-c2c[nH]c3ccccc23)c1 | 73.5%
N#Cc1c(-c2cccc([N+](=O)[O-])c2)nc(SCC(=O)c2ccc(Cl)cc2)[nH]c1=O | 110%
COC(=O)c1ccc2c(c1)[n+](=O)c(C(C)=O)c(C(F)(F)F)n2[O-] | -31.9% (active)
C#Cc1cccc(NC(=O)Nc2cccc(NC(=O)CCl)c2)c1 | 6.45% [8.25 µM] (active)
Cc1nc2sccn2c1-c1cn2ccsc2n1 | 98%
